Sampled rows, rich in hits. Any-hit rate of the full collection: about 2.1%.
Rpn11 block: Rpn11 (PSMD14) deubiquitinase inhibitors, primary screen, biochemical, fluorescence polarization, uHTS | 26S proteasome non-ATPase regulatory subunit 14 (Homo sapiens), O00487 | human 26S proteasome, Ub4-pepOG fluorescence polarization; 20S core pre-blocked with epoxomicin | inhibition, % at 20 µM | 360,000 tested, 0.59% active;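 active means inhibition at 20 µM, scaled to each plate's controls, above about 33%, limit read from the data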
Target sequence (O00487 whole entry, looked up): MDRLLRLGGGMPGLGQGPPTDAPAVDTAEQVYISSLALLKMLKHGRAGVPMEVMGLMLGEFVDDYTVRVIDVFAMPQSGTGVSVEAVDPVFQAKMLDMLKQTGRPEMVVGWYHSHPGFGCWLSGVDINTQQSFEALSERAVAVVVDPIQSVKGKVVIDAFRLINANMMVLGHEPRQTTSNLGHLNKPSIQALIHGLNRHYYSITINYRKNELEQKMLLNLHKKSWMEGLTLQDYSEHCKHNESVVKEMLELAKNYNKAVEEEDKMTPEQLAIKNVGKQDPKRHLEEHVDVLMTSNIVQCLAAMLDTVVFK
TPT1 inh: Candida albicans TPT1 enzyme inhibitors, primary screen, biochemical, fluorescence polarization | tRNA 2'-phosphotransferase TPT1 (Candida albicans SC5314) | recombinant caTPT1, FP RNA substrate dephosphorylation | inhibition, % at 5 µM | 300,000 tested, 0.81% active;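 active means inhibition above the mean of all tested compounds plus 3 SD, set per screening campaign, cut at about 24% in these data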;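 further: plate controls were DMSO alone for no effect and ferristatin control at 100 nM for full effect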
Myeloid diff 2: induction of myeloid progenitor differentiation, primary screen, cell-based, flow cytometry, MLPCN library; ER-HoxA9 myeloid progenitors, lysozyme-GFP differentiation; calls only at 10 µM; 360,000 tested, 1% active;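 active means normalized GFP-positive differentiation at or above the plate's own cutoff, the solvent-only control mean plus 3 SD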;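 further: cells exposed to compound for four days before flow analysis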
HNF4A DNA FP: change in binding of human HNF4A to DNA, primary screen, biochemical, fluorescence polarization, FITC-DNA; 360,000 tested, 0.3% active; activity change, % at 10 µM; Hepatocyte nuclear factor 4-alpha (Homo sapiens), P41235; 1 h; in the data active means activity change above about 30%, passing the limit was not always enough
caTPT1 confirm: Candida albicans TPT1 inhibitors, confirmation, biochemical, fluorescence polarization, triplicate; recombinant caTPT1, RNase T1 coupled; inhibition, % at 5 µM; AID 2149, 2009; 2,400 tested, 74% active; shares compounds with TPT1 inh;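 active means inhibition above the primary screen limit, the mean inhibition of all tested compounds plus 3 SD, cut at about 25% in these data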
RNase T1 counter: RNase T1 inhibitors, counter-screen for TPT1 inhibitor project, biochemical, fluorescence polarization. 2,400 tested, 83% active. AID 2153, 2009. shares compounds with TPT1 inh. RNase T1 cleavage, 1536-well. inhibition, % at 5 µM;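 active means inhibition above the solvent-only control well mean plus 3 SD, limit set per screening run, cut at about 23% in these data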;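 further: plate controls were DMSO wells with enzyme for no effect and wells without RNase T1 for full effect; inhibitors block cleavage so intact labeled substrate keeps polarization high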
Target sequence (P00651 whole entry, looked up): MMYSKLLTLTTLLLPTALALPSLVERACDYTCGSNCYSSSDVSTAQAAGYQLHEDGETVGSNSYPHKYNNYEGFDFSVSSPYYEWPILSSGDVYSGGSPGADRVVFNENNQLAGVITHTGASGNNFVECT
* = called active by the depositor; i = inactive; ? = inconclusive; / = no result given; + = active, no number.

SMILES	Rpn11 block	TPT1 inh	Myeloid diff 2	HNF4A DNA FP	caTPT1 confirm	RNase T1 counter
CCN(CC)c1ccc(C=Nc2ccccc2)c(O)c1	6	14	i	10	/	/
CCC1CCCCN1CCCNC(=O)CNC(=O)Cn1ccc2ccccc2c1=O (configuration not stated)	-6	37*	i	0	7	6
Cc1ccc(-c2cc(-c3ccco3)c3c(N)c(C(=O)NN)oc3n2)cc1	18	72*	+	11	35*	43*
CCc1nc2ccc(C(=O)NCCC(C)C)cn2c1N(C)Cc1ccc(OC)cc1	0	/	i	0	/	/
CSCCC(=O)N1CCCC(N2CCN(c3cccc(C(F)(F)F)c3)CC2)C1 (configuration not stated)	2	0	i	2	/	/
COc1ccc2c(c1)c(/C=C/c1cc[n+](C)cc1)cn2C	/	72*	?	127	88*	91*
CC[n+]1c(/C=C/Nc2ccccc2)oc2ccccc21	40	38*	+	29	52*	64*
Cc1nc2ccccc2n1/N=C/c1ccc([N+](=O)[O-])s1	/	28*	i	0	36*	59*
Cn1cccc1/C=C1\SC(=S)N(NC(=O)c2ccccc2Cl)C1=O	/	87*	i	69*	88*	106*
CN(C)CCCN1C(=O)c2cccc3c(Br)ccc(c23)C1=O	-31	-7	i	-32	/	/
CC(=O)Nc1ccc(NC(=O)CSc2nnc(C)n2-c2ccccc2)cc1	-7	-1	i	6	/	/
Cc1cc(C(=O)N/N=C/c2cccs2)n[nH]1	-9	-4	i	1	/	/
CNC(=O)NC(=O)C(C)OC(=O)c1c2c(nc3ccccc13)/C(=C/c1cccs1)CC2 (configuration not stated)	/	27*	?	24	30*	42*
Cc1ccc2nc(/C(C#N)=C/c3ccc(-c4ccccc4C(=O)O)o3)[nH]c2c1	/	133*	i	97*	139*	132*
COc1cc(/C=C(\C#N)c2ccccn2)cc(OC)c1O	/	56*	i	4	72*	76*
CCCN1CCc2c(sc(NC(=S)NC(=O)c3ccccc3)c2C#N)C1	/	88*	+	93	62*	71*
COc1ccc(/C(O)=C/c2nc3ccccc3n(-c3ccccc3)c2=O)cc1	31	67*	+	50*	66*	95*
CCCN1C=CC(=C/C=C(\C#N)C(=O)OCC)C=C1	/	181*	/	/	190*	177*
C=CCn1c(SCc2nc3sc(C(=O)O)c(C)c3c(=O)[nH]2)nnc1-c1ccc(F)cc1	-3	-1	i	1	/	/
Cc1cc(/C=C2/C(=O)N(C)C(=S)N2C)c(C)n1C1CC1	8	30*	+	12	46*	55*
Cc1ccc(CNC(=O)CCC(=O)Nc2nnc(C3CCCCC3)s2)cc1	-6	-3	i	4	/	/
O=C(O)c1ccc(N=Nc2c(O)[nH]c3cc(Cl)ccc23)cc1	44*	29*	?	20	54*	67*
COc1ccc(Cn2c(O)cc(=O)[nH]c2=O)cc1	16	26*	i	0	21	28*
CN(C)CCC1CCN(c2cc(C#N)c(C#N)cc2[N+](=O)[O-])CC1	-8	119*	i	1	2	7
O=C(CCN1C(=O)/C(=C/c2cccs2)SC1=S)N1CCCCC1	30	33*	?	10	34*	46*
SMILES	Rpn11 block	TPT1 inh	Myeloid diff 2	HNF4A DNA FP	caTPT1 confirm	RNase T1 counter
CCN(CC)S(=O)(=O)c1ccc(C)c(NC(=O)CSc2nc3ccc(C)cc3[nH]2)c1	/	-1	i	-4	/	/
COc1ccc(CC(=O)NNC(=O)c2cccnc2)cc1OC	3	-1	i	-2	/	/
Cc1ccc(/C=C2\SC(N3CCCCC3)=NC2=O)cc1	-4	-2	i	2	/	/
O=C1OC(c2cccs2)=N/C1=C/c1ccc(-c2cccc(C(=O)O)c2)o1	32	/	i	-53	/	/
COc1ccc(-c2nn(-c3ccccc3)cc2C(=O)Nc2nccs2)cc1	11	-5	i	-2	/	/
N#C/C(=C/c1ccc(-c2cc(C(=O)O)cc(C(=O)O)c2)o1)c1nc2ccccc2s1	/	141*	/	/	141*	133*
O=C(NCc1ccccc1)C(c1ccc(-c2ccccc2)cc1)N1CCN(C(=O)C2CCCO2)CC1 (configuration not stated)	/	/	i	-1	/	/
COc1ccc(C2OC(=O)CC2C(=O)NCc2ccccc2Cl)cc1OC (configuration not stated)	1	2	i	7	/	/
CC[C@@H](C)[C@H](NC(=O)CNC(=O)Cc1c(C)c2c(cc(C)c3c(C)coc32)oc1=O)C(=O)O	-3	51*	i	2	6	7
CC1CCCCC1NC(=O)CCCn1c(=S)[nH]c2ccsc2c1=O (configuration not stated)	-3	-3	i	1	/	/
CCOC(=O)C1(Cc2cccc(F)c2)CCN(Cc2nc(CC)[nH]c2C)CC1	/	87*	+	75*	102*	107*
O=C(NCc1cccc(C(F)(F)F)c1)C1CC2Cn3c(nc4ccccc43)C2N1Cc1ccccc1 (configuration not stated)	5	1	i	0	/	/
Cc1cc(N)ccc1-n1c(C)ccc1C	3	-4	i	1	/	/
O=C(NCCO)C1CCN(C(=O)c2ccc(-c3ccccc3)cc2)CC1	-4	0	i	1	/	/
CC1CCC2(CC1)N=C(N)Nc1nc3ccccc3n12 (configuration not stated)	-1	-2	i	3	/	/
COC(=O)c1ccc2nc(-c3ccc(F)cc3)c(Cc3ccccc3C(F)(F)F)n2c1	/	/	i	4	/	/
Cc1cccc(N=C2NC(=O)/C(=C/c3cccn3C)S2)c1	18	31*	i	4	37*	46*
CCCN1CCN(C(=O)C2CCN(c3nnc(C)c4c(C)n(-c5ccc(C)cc5)nc34)CC2)CC1	/	28*	?	34	36*	48*
Cc1ccc(O)c(C(=O)c2cc(C#N)c(=O)n(C(C)c3ccccc3)c2)c1 (configuration not stated)	6	3	i	-1	/	/
Cn1cc(/C=C2\SC(=S)N(NC(=O)c3ccccc3Cl)C2=O)c2ccccc21	-35	76*	i	82	176*	162*
C[C@@H]1c2ccccc2N2C[C@H](Cc3ccc(C(=O)c4ccccc4)cc3)C[C@@H]12	10	/	i	-2	/	/
Oc1ccc(Nc2nc3ccccc3nc2Nc2ccc(O)cc2)cc1	53*	52*	?	44*	49*	67*
CC1(C)CC(Cc2nc(=S)[nH][nH]2)C(=O)O1 (configuration not stated)	1	2	i	4	/	/
CC1CC(=O)Nc2ccccc2N1S(=O)(=O)c1ccc(Cl)cc1 (configuration not stated)	-2	74*	i	3	2	7
Nc1c(N(CCC2=CCCCC2)C(=O)c2ccc([N+](=O)[O-])o2)c(=O)[nH]c(=O)n1Cc1ccccc1	39*	9	+	8	/	/
